Assay [1] addresses Glutathione peroxidase 1 (Homo sapiens) (UniProt P07203). Briefly: Primary qHTS Assay for Inhibitors of Recombinant Selenoprotein Glutathione Peroxidase 1 (GPX1) (AID 1845191). Also: nearly all actives have a fitted effect of over 65% in size. Also: potency is read from the fitted curve at half-maximal effect. Particulars: recombinant GPX1, GR-coupled NADPH fluorescence, 15 min; series mostly up to 48.8 µM. The procedure, abridged:
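Recombinant GPX1 (10 nM final) was preincubated with compound for 30 min at room temperature, then reacted with 1 mM GSH, 0.5 mM CHP, 0.5 mM NADPH and 100 nM glutathione reductase; NADPH fluorescence (340/450 nm) was read at 0 and 15 min.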
Background: qHTS replaces the single test concentration by a dilution series.

For assay [2], the target named is Luciferin 4-monooxygenase (Photinus pyralis) (UniProt P08659). Briefly: Primary firefly luciferase (FLuc) qHTS assay for identification of artifact compounds. (AID 1845220). Also: nearly all actives have a fitted effect of over 60% in size. Also: potency is read from the fitted curve at half-maximal effect. Particulars: purified firefly luciferase, luminescence, 5 min; series mostly up to 54.1 µM. The procedure, abridged: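 qHTS, 15 min compound preincubation with substrate (10 uM luciferin, 10 uM ATP) at RT, then 10 nM FLuc; 5 min; luminescence; % inhibition vs no-enzyme/DMSO controls, 4-parameter Hill fit.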

Assay [3] can be described thus: Primary fluorescence-based thiol-reactive (MSTI) qHTS assay for identification of artifact compounds. (AID 1845221). Also: nearly all actives have a fitted effect of over 65% in size. Also: potency is read from the fitted curve at half-maximal effect. Particulars: MSTI thiol-reactivity probe, 1 h; series mostly up to 53.8 µM. The procedure, abridged:
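Thiol-reactive compounds detected by quenching of 4 uM MSTI fluorescence (525/598 nm) after 1 h room-temperature dark incubation in PBS pH 7.4, 2% DMSO. qHTS titration; percent inhibition Hill-fitted against Acetyl-MSTI/MSTI controls.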

For assay [4], the system named is Nanoluciferase (engineered Oplophorus gracilirostris luciferase). Briefly: Primary Nanoluciferase (NLuc) qHTS assay for identification of artifact compounds. (AID 1845222). Particulars: NLuc-conditioned medium, Nano-Glo luminescence, 5 min; series mostly up to 54.1 µM. The procedure, abridged: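 Luminescence read-out of secreted NLuc in S16 cell conditioned medium (1:55); compounds tested with 15 min RT preincubation, then Nano-Glo substrate 1:100, 5 min. % inhibition vs no-enzyme and DMSO controls, 4-parameter Hill fit.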

Assay [5] can be described thus: Primary redox qHTS assay for identification of artifact compounds. (AID 1845223). Also: potency is read from the fitted curve at half-maximal effect. Particulars: Amplex Red/HRP redox cycling with DTT, fluorescence; series mostly up to 53.8 µM. The procedure, abridged:
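Amplex Red (25 uM) and HRP (250 mU/mL) in HBSS, with compounds for 15 min, then 250 uM DTT for 30 min, room temperature, dark. Fluorescence 525/598 nm read; normalized to DMSO and 10 uM DA3003; Hill fit.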

In assay [6] the target is Phospholipid hydroperoxide glutathione peroxidase GPX4 (Homo sapiens) (UniProt P36969). The assay can be described thus: Primary qHTS Assay for Inhibitors of Recombinant Selenoprotein Glutathione Peroxidase 4 (GPX4) (AID 1845192). Also: nearly all actives have a fitted effect of over 65% in size. Also: potency is read from the fitted curve at half-maximal effect. Particulars: recombinant GPX4, GR-coupled NADPH fluorescence, 15 min; series mostly up to 50 µM. The method, boiled down: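 GR-coupled readout: 100 nM GR, 1 mM GSH, 0.5 mM NADPH; NADPH fluorescence (ex 340/em 450 nm) read at t=0 and after 15 min RT. GPX4 200 nM, preincubated 30 min with compound; substrate 0.5 mM CHP.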
Chain of Phospholipid hydroperoxide glutathione peroxidase GPX4 (Homo sapiens) (P36969 whole entry, looked up): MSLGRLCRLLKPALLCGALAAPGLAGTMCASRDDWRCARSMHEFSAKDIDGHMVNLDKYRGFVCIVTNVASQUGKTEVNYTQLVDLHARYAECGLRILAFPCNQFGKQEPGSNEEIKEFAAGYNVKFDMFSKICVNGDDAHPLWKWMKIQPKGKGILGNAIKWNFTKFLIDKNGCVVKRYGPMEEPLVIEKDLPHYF

Each structure is given as a SMILES string. Inconclusive results are not listed. The source holds several records for some structures; these can differ, active in one and inactive in another. Active and inactive are the calls of the source. Calls follow the shape of the dose curve; as a rule, active = well fitted curve in the direction sought with a large enough effect; inconclusive = small, poorly fitted or top-dose-only effect, or another doubt; inactive = no such curve, though single readings can be large; an effect the other way counts as inactive or inconclusive.

Chain of Glutathione peroxidase 1 (Homo sapiens) (P07203 whole entry, looked up): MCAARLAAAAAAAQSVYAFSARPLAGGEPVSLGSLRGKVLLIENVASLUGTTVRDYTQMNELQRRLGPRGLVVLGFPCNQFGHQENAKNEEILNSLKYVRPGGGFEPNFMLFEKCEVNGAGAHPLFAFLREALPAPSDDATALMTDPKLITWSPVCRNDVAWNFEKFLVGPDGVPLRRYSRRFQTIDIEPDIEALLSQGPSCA

On to `Clc1cccc(COc2cncc(N3CCNCC3)n2)c1`, for which the Potency entry in assay [1], in assay [2], in assay [3], in assay [4] and in assay [5] was “inactive” each time.
For `O=C(Nc1nc2ccc([N+](=O)[O-])cc2s1)C1CCCCC1`, the Potency entry in assay [1], in assay [6], in assay [4] and in assay [5] was “inactive” throughout.
As to `CC(C)c1ccc(-c2cc(=O)c3ccccc3o2)cc1`, the Potency entry in assay [1], in assay [6], in assay [3], in assay [4] and in assay [5] was “inactive” each time.
As to `Nc1nc2c(cnn2CCCc2ccc(O)cc2)c2nc(-c3ccco3)nn12`, the Potency result in assay [1], in assay [6], in assay [3], in assay [4] and in assay [5] was “inactive” each time.
As for `CN(C)c1ccc(NC(=O)NS(=O)(=O)c2ccc(Cl)cc2)cc1`, the Potency result in assay [1], in assay [6] and in assay [4] was “inactive” each time. In addition, the Potency in assay [3] was 1.89 µM (active); in assay [5], 3.36 µM (active).
For the compound `CNc1nc(Nc2ccc(C(=O)N3CCOCC3)cc2OC)nc2[nH]cc(Cl)c12`, the Potency result in assay [1], in assay [6], in assay [4] and in assay [5] was “inactive” each time. Besides, the Potency in assay [3] is 1.68 µM (active).
As to `O=C(Nc1ccc(-c2ccc(Cl)c(Cl)c2)cc1)C1=C(O)c2ccccc2S(=O)(=O)N1`, the Potency result in assay [1], in assay [6], in assay [3], in assay [4] and in assay [5] was “inactive” each time.
`Cc1cc(C(=O)Nc2cc(Nc3ccc4c(/C=C/c5ccccn5)n[nH]c4c3)ccc2F)n(C)n1`: the Potency entry in assay [1], in assay [6], in assay [4] and in assay [5] was “inactive” throughout. Further, the Potency in assay [3] is 11.9 µM (active).
For `CCc1ccc(-c2nc(CSCC(=O)NCCc3ccccc3)c(C)o2)cc1`, the Potency result in assay [1], in assay [6], in assay [3], in assay [4] and in assay [5] was “inactive” throughout.
Consider `CCCCC1CCN(CCCN2C(=O)CCc3ccccc32)CC1`, for which the Potency entry in assay [1], in assay [6], in assay [3], in assay [4] and in assay [5] was “inactive” in each case.
Take `CC1(C)CCC(C)(C)c2cc(C#Cc3ccc(C(=O)O)cc3)ccc21`: the Potency entry in assay [1], in assay [6], in assay [3], in assay [4] and in assay [5] was “inactive” throughout.
Take `C=C1/C(=C/C=C2\CCC[C@]3(C)[C@@H]([C@@H](C)OCCC(O)(CC)CC)CC[C@@H]23)C[C@@H](O)C[C@@H]1O`: the Potency result in assay [1], in assay [2], in assay [3] and in assay [4] was “inactive” in each case.
Regarding `CCC(CC)C(c1ccc(Nc2nc3ccccc3s2)cc1)n1cncn1` (stereo not given), the Potency entry in assay [1], in assay [2], in assay [3], in assay [4] and in assay [5] was “inactive” throughout.
For `COc1ccc2nc3n[nH]c(C)c3c(NCCOCCO)c2c1`, the Potency entry in assay [1], in assay [2], in assay [4] and in assay [5] was “inactive” in each case.
Take `N#Cc1ccc(N2N=C3c4ccc(C(=O)O)cc4CC[C@@H]3[C@@H]2C2CCCC2)cc1Cl`: the Potency entry in assay [1], in assay [2], in assay [3], in assay [4] and in assay [5] was “inactive” each time.
As for `C=C1/C(=C/C=C2\CCC[C@]3(C)[C@@H]([C@H](C)/C=C/[C@H](O)C4CC4)CC[C@@H]23)C[C@@H](O)C[C@@H]1O`, the Potency result in assay [6], in assay [2], in assay [3] and in assay [4] was “inactive” each time.
Take `COc1ccc2cc3c(NC(=O)c4ccco4)nn(C)c3nc2c1`: the Potency result in assay [1], in assay [2], in assay [3] and in assay [5] was “inactive” in each case.
With `CN(C)C(=O)Nc1cc(-c2ccccc2)ccc1N(C)C`, the Potency result in assay [1], in assay [4] and in assay [5] was “inactive” each time. The Potency in assay [3] is 2.38 µM (active).
Turning to `COc1ccc(-c2c(C)nn3c(NCCN4CCOCC4)cc(C)nc23)cc1OC`, the Potency entry in assay [1], in assay [2] and in assay [4] was “inactive” each time.
As to `S=C(c1ccc(-c2ccc(Cl)c(Cl)c2)o1)N1CCCCC1`, the values for the Potency in assay [1] and in assay [2] were 25.5 µM (active) and 1.69 µM (active), respectively. Also, the Potency entry in assay [4] and in assay [5] was “inactive” each time.
`Cn1ncnc1[C@H]1c2n[nH]c(=O)c3cc(F)cc(c23)N[C@@H]1c1ccc(F)cc1`: the Potency entry in assay [1], in assay [2], in assay [3], in assay [4] and in assay [5] was “inactive” throughout.
On to `CC/C(C)=C/C(=O)OC1C(OC2(C)CCC3C(C4C(C)CCC42)C3(C)C)OC(C)C(O)C1O` (stereo not given), for which the Potency entry in assay [1], in assay [2], in assay [4] and in assay [5] was “inactive” in each case.
As for `NCCCC[C@H](NC(=O)[C@@H]1CCCN1C(=O)[C@@H]1CSSC[C@H](N)C(=O)N[C@@H](Cc2ccc(O)cc2)C(=O)N[C@@H](Cc2ccccc2)C(=O)N[C@@H](CCC(N)=O)C(=O)N[C@@H](CC(N)=O)C(=O)N1)C(=O)NCC(N)=O`, the Potency in assay [6] is 17.8 µM (active).
Take `C#CC(=O)N(c1ccc(OC)cc1OC)C(C(=O)NCC(=O)OCC)c1cccs1` (stereo not given): the Potency result in assay [1], in assay [2], in assay [3], in assay [4] and in assay [5] was “inactive” each time.
For `C=C1/C(=C/C=C2\CCC[C@@]3(C)C2CCC3[C@H](C)/C=C/[C@@H](O)C2CC2)C[C@@H](O)C[C@@H]1O` (stereo not given in full), the Potency entry in assay [6], in assay [2], in assay [3] and in assay [4] was “inactive” in each case.
In the case of `O=C(CCCN1CCC(n2c(=S)[nH]c3ccccc32)CC1)c1ccc(F)cc1`, in assay [6], the Potency is 4.47 µM (active).
Consider `Cn1sc(=O)n(Cc2ccccc2)c1=O`, for which the Potency entry in assay [1], in assay [3] and in assay [5] was “inactive” in each case.
Regarding `Cc1ccc(CNc2ncnc3ccc(-c4ccc(CO)o4)cc23)o1`, the Potency result in assay [1], in assay [2], in assay [3], in assay [4] and in assay [5] was “inactive” throughout.
Take `COc1ccc(CNCC(O)COc2ccc3[nH]c(=O)ccc3c2)cc1OC` (stereo not given): the Potency entry in assay [6] is “inactive”.
On to `Cc1cc(OCCCS(C)(=O)=O)cc(C)c1-c1cccc(COc2ccc(C3=CC(=O)NS3=O)cc2)c1` (stereo not given), for which the Potency result in assay [6], in assay [2], in assay [3] and in assay [4] was “inactive” each time.
In the case of `CC1(C)S[C@@H]2[C@H](NC(=O)C(C(=O)Oc3ccc4c(c3)CCC4)c3ccccc3)C(=O)N2[C@H]1C(=O)O` (stereo not given in full), in assay [6], the Potency was 8.91 µM (active).
As to `Cc1cc2c(F)c(Oc3ncnn4cc(OCC(C)OC(=O)C(C)N)c(C)c34)ccc2[nH]1` (stereo not given), the Potency entry in assay [6], in assay [2], in assay [3] and in assay [4] was “inactive” each time.
Consider `CS(=O)(=O)Nc1cc2occ(NC=O)c(=O)c2cc1Oc1ccccc1`, for which, in assay [6], the Potency was 18 µM (active) and inactive.
Turning to `CCCn1cc2c(nc(NC(=O)Nc3ccc(OC)cc3)n3nc(-c4ccco4)nc23)n1`, the Potency entry in assay [1], in assay [2], in assay [4] and in assay [5] was “inactive” throughout.
Take `CCOC(=O)COc1ccc2c(=O)cc(-c3ccccc3)oc2c1`: the Potency result in assay [6] was “inactive”.
For `CC[C@H](C)/C=C(C)/C=C/C1=CC2=CC(=O)[C@]3(C)OC(=O)[C@@H](C(C)=O)[C@@H]3C2=CO1`, the Potency result in assay [1], in assay [2], in assay [4] and in assay [5] was “inactive” each time.
`CS(=O)(=O)c1ccc(Oc2cc(F)cc(C#N)c2)c2c1[C@H](O)C(F)(F)C2`: the Potency entry in assay [6] was “inactive”.
Turning to `COC(=O)N1CC2(CC2)C[C@H](C(=O)NO)[C@H]1C(=O)N1CCN(c2ccccc2)CC1`, in assay [6], the Potency entry was “inactive”.
Turning to `COCC(c1ccc(C(F)(F)F)cc1)N1CCN(C2(C)CCN(C(=O)c3c(C)ncnc3C)CC2)CC1C` (stereo not given), the Potency result in assay [6], in assay [2], in assay [3] and in assay [4] was “inactive” in each case.

These data come from PubChem BioAssay (NCATS).
